Source: PubChem BioAssay AID1159580 (chemical genetic matrix, 2015)
Screen size: about 5,500 compounds; about 2,000 (36%) were called active. Another 18% or so got no clear call; they are omitted. Rule as the data show it: active = normalized growth mostly below about 0.91 (no sharp cut-off); inconclusive = no clear call, values can overlap the other calls; inactive = mostly above about 0.92. The list shows a part of the results.

Experiment: chemical genetic growth profiling, strain panel (AID 1159580);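 also: tested at 20 µM; growth read once vehicle control cultures reached saturation at 30 °C; 1 = growth at the plate median or of vehicle wells; lower values mean less growth of the strain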
Settings: growth OD

Measured: normalized growth

CCC(N)C(O)c1ccc(O)c(O)c1 (configuration not stated)
inactive: S. cerevisiae deletion strains, locus YJR075W, strain HOC1, stronger effect = lower value 1.01 | S. cerevisiae deletion strains, locus YKL009W, strain mrt4, stronger effect = lower value 0.996 | S. cerevisiae deletion strains, locus YKL068W, stronger effect = lower value 0.993 | S. cerevisiae deletion strains, locus YKL085W, strain MDH1 (second series), stronger effect = lower value 0.985 | S. cerevisiae deletion strains, locus YKL085W, strain MDH1, stronger effect = lower value 0.985 | S. cerevisiae deletion strains, locus YKL160W, strain elf1, stronger effect = lower value 0.999 | S. cerevisiae deletion strains, locus YKL190W, strain CNB1, stronger effect = lower value 1.01 | S. cerevisiae deletion strains, locus YKR001C, strain vps1, stronger effect = lower value 0.99 | S. cerevisiae deletion strains, locus YKR026C, strain gcn3, stronger effect = lower value 0.973 | S. cerevisiae deletion strains, locus YKR091W, strain srl3, stronger effect = lower value 0.993 | S. cerevisiae deletion strains, locus YLL001W, strain dnm1, stronger effect = lower value 1 | S. cerevisiae deletion strains, locus YLL026W, stronger effect = lower value 0.984 | S. cerevisiae deletion strains, locus YLL041C, strain sdh2, stronger effect = lower value 1 | S. cerevisiae deletion strains, locus YLR027C, strain aat2, stronger effect = lower value 0.988 | S. cerevisiae deletion strains, locus YLR039C, strain RIC1, stronger effect = lower value 1.06 | S. cerevisiae deletion strains, locus YLR058C, strain SHM2, stronger effect = lower value 1.02 | S. cerevisiae deletion strains, locus YLR102C, strain apc9, stronger effect = lower value 0.983 | S. cerevisiae deletion strains, locus YLR113W, strain HOG1, stronger effect = lower value 0.998 | S. cerevisiae deletion strains, locus YLR221C, strain rsa3, stronger effect = lower value 1 | S. cerevisiae deletion strains, locus YLR258W, strain gsy2, stronger effect = lower value 0.993 | S. cerevisiae deletion strains, locus YLR262C, strain YPT6 (second series), stronger effect = lower value 0.996 | S. cerevisiae deletion strains, locus YLR262C, strain YPT6, stronger effect = lower value 1.05 | S. cerevisiae deletion strains, locus YLR268W, strain sec22, stronger effect = lower value 0.928 | S. cerevisiae deletion strains, locus YLR320W, strain mms22, stronger effect = lower value 0.99 | S. cerevisiae deletion strains, locus YLR330W, strain CHS5, stronger effect = lower value 1.01 | S. cerevisiae deletion strains, locus YLR342W, strain FKS1 (second series), stronger effect = lower value 0.989 | S. cerevisiae deletion strains, locus YLR342W, strain FKS1, stronger effect = lower value 0.995 | S. cerevisiae deletion strains, locus YLR357W, strain rsc2, stronger effect = lower value 0.979 | S. cerevisiae deletion strains, locus YLR370C, strain arc18, stronger effect = lower value 0.989 | S. cerevisiae deletion strains, locus YLR371W, strain rom2, stronger effect = lower value 0.977 | S. cerevisiae deletion strains, locus YLR384C, strain iki3, stronger effect = lower value 0.997 | S. cerevisiae deletion strains, locus YLR418C, strain cdc73, stronger effect = lower value 1.01 | S. cerevisiae deletion strains, locus YML016C, strain PPZ1, stronger effect = lower value 1.01 | S. cerevisiae deletion strains, locus YML032C, strain rad52, stronger effect = lower value 0.972 | S. cerevisiae deletion strains, locus YML120C, strain ndi1, stronger effect = lower value 1.01 | S. cerevisiae deletion strains, locus YML124C, strain tub3, stronger effect = lower value 0.991 | S. cerevisiae deletion strains, locus YMR058W, strain fet3, stronger effect = lower value 0.987 | S. cerevisiae deletion strains, locus YMR078C, strain ctf18, stronger effect = lower value 0.977 | S. cerevisiae deletion strains, locus YMR125W, strain sto1, stronger effect = lower value 0.964 | S. cerevisiae deletion strains, locus YMR129W, stronger effect = lower value 1 | S. cerevisiae deletion strains, locus YMR205C, strain PFK2, stronger effect = lower value 0.97 | S. cerevisiae deletion strains, locus YMR223W, strain ubp8, stronger effect = lower value 1.02 | S. cerevisiae deletion strains, locus YMR231W, strain pep5, stronger effect = lower value 0.996 | S. cerevisiae deletion strains, locus YMR263W, strain SAP30, stronger effect = lower value 1.01 | S. cerevisiae deletion strains, locus YMR307W, strain GAS1, stronger effect = lower value 1.01 | S. cerevisiae deletion strains, locus YNL067W, strain RPL9B, stronger effect = lower value 0.993 | S. cerevisiae deletion strains, locus YNL071W, strain lat1, stronger effect = lower value 0.991 | S. cerevisiae deletion strains, locus YNL128W, strain TEP1, stronger effect = lower value 1.02 | S. cerevisiae deletion strains, locus YNL153C, strain GIM3, stronger effect = lower value 0.985 | S. cerevisiae deletion strains, locus YNL183C, strain NPR1, stronger effect = lower value 0.968 | S. cerevisiae deletion strains, locus YNL209W, strain ssb2, stronger effect = lower value 1 | S. cerevisiae deletion strains, locus YNL233W, strain BNI4, stronger effect = lower value 0.992 | S. cerevisiae deletion strains, locus YNL248C, strain rpa49, stronger effect = lower value 1.01 | S. cerevisiae deletion strains, locus YNL250W, strain rad50, stronger effect = lower value 0.988 | S. cerevisiae deletion strains, locus YNL271C, strain bni1, stronger effect = lower value 0.99 | S. cerevisiae deletion strains, locus YNL298W, strain CLA4, stronger effect = lower value 0.993 | S. cerevisiae deletion strains, locus YNL307C, strain MCK1, stronger effect = lower value 1 | S. cerevisiae deletion strains, locus YNL322C, strain KRE1 (second series), stronger effect = lower value 0.985 | S. cerevisiae deletion strains, locus YNL322C, strain KRE1, stronger effect = lower value 1.01 | S. cerevisiae deletion strains, locus YNR049C, strain mso1, stronger effect = lower value 0.995 | S. cerevisiae deletion strains, locus YNR052C, strain pop2, stronger effect = lower value 0.997 | S. cerevisiae deletion strains, locus YOL006C, strain TOP1, stronger effect = lower value 1.05 | S. cerevisiae deletion strains, locus YOL012C, strain htz1 0.91 | S. cerevisiae deletion strains, locus YOL147C, strain pex11, stronger effect = lower value 0.991 | S. cerevisiae deletion strains, locus YOR001W, strain rrp6, stronger effect = lower value 1 | S. cerevisiae deletion strains, locus YOR061W, strain CKA2, stronger effect = lower value 1.02 | S. cerevisiae deletion strains, locus YOR069W, strain VPS5, stronger effect = lower value 1.01 | S. cerevisiae deletion strains, locus YOR070C, strain gyp1, stronger effect = lower value 0.991 | S. cerevisiae deletion strains, locus YOR080W, strain dia2, stronger effect = lower value 0.986 | S. cerevisiae deletion strains, locus YOR083W, strain WHI5, stronger effect = lower value 1.01 | S. cerevisiae deletion strains, locus YOR106W, strain vam3, stronger effect = lower value 0.997 | S. cerevisiae deletion strains, locus YOR136W, strain idh2, stronger effect = lower value 0.989 | S. cerevisiae deletion strains, locus YOR144C, strain elg1, stronger effect = lower value 0.986 | S. cerevisiae deletion strains, locus YOR184W, strain ser1, stronger effect = lower value 1 | S. cerevisiae deletion strains, locus YOR231W, strain MKK1, stronger effect = lower value 1.02 | S. cerevisiae deletion strains, locus YOR265W, strain rbl2, stronger effect = lower value 0.99 | S. cerevisiae deletion strains, locus YOR270C, strain vph1, stronger effect = lower value 1.02 | S. cerevisiae deletion strains, locus YOR290C, strain snf2, stronger effect = lower value 0.987 | S. cerevisiae deletion strains, locus YOR316C, strain cot1, stronger effect = lower value 0.989 | S. cerevisiae deletion strains, locus YPL051W, strain arl3, stronger effect = lower value 0.983 | S. cerevisiae deletion strains, locus YPL055C, strain LGE1, stronger effect = lower value 1.03 | S. cerevisiae deletion strains, locus YPL078C, strain atp4, stronger effect = lower value 0.996 | S. cerevisiae deletion strains, locus YPL106C, strain sse1, stronger effect = lower value 0.94 | S. cerevisiae deletion strains, locus YPL240C, strain hsp82, stronger effect = lower value 1.01 | S. cerevisiae deletion strains, locus YPL241C, strain CIN2, stronger effect = lower value 1.01 | S. cerevisiae deletion strains, locus YPL256C, strain CLN2, stronger effect = lower value 1.01 | S. cerevisiae deletion strains, locus YPR119W, strain clb2, stronger effect = lower value 0.981 | S. cerevisiae deletion strains, locus YPR141C, strain kar3, stronger effect = lower value 0.984 | S. cerevisiae deletion strains, locus YPR163C, strain tif3, stronger effect = lower value 0.996 | S. cerevisiae deletion strains, locus YPR167C, strain met16, stronger effect = lower value 0.99 | S. cerevisiae deletion strains, strain wtn01, stronger effect = lower value 0.979 | S. cerevisiae strains, strain wild type, stronger effect = lower value 1.02
